This is a sample that favours compounds with a hit; in the whole collection about 0.75% have one here.
uPA surface inh = cell surface uPA generation inhibition | cell surface uPA generation assay, qHTS | hit rate 0.31% among 330,000 | AID 540303 | Potency, µM (titrated, usually from 38.3 µM), inactives show top-dose activity change, negative = inhibition, most hits filed as inhibitors; active = well fitted inhibition curve with a large enough effect; inconclusive = small, poorly fitted or top-dose-only effect; inactive = no such curve, though single readings can be large or run the other way; tested in mouse RAW 264.7 cells; note: potency is the fitted concentration of half-maximal effect; % is set by controls: 0 for no effect and ±100 for the full control effect; nearly all actives have a fitted effect of over 55% in size
TSHR antagonist = human thyrotropin receptor antagonism | P16473 | TSHR-expressing cells, TSH-stimulated cAMP HTRF, 2 h; stronger effect = lower value | activity change, negative = inhibition, % at 11.5 µM | hit rate 0.2% among 330,000 | AID 504810;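 active = activity change below a set negative limit, meaning inhibition stronger than a set level, cut at about -70% in these data; inconclusive = activity change between two set negative limits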; note: % is set by controls: 0 for no effect and ±100 for the full control effect
Target sequence (P16473 whole entry, looked up): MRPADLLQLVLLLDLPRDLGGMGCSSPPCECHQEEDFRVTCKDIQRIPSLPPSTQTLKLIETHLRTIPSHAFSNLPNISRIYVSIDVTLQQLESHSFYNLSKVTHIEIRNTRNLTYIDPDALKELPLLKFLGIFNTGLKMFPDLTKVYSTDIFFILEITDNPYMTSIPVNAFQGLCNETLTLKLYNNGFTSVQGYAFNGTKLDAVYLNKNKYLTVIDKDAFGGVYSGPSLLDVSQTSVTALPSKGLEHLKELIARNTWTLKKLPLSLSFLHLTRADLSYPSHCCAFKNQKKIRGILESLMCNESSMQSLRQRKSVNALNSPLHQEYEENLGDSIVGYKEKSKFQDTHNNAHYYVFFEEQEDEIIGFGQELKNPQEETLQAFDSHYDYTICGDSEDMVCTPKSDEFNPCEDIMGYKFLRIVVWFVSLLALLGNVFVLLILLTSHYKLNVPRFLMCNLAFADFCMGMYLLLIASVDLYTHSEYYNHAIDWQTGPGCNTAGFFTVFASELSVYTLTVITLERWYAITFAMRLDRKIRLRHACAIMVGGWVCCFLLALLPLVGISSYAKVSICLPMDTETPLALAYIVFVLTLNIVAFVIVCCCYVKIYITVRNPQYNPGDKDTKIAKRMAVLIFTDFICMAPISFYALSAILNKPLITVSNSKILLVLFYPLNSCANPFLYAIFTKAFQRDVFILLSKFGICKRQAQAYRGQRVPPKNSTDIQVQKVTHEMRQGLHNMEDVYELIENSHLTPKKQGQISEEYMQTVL
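TSHR-expressing cells were treated with compounds, then stimulated with TSH at EC80 (4nM final) for 2 hours at 37 deg C. Cellular cAMP was measured by HTRF competition between lysate cAMP and cAMP-d2 for a cryptate-labelled anti-cAMP antibody.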
PKM2 act = PKM2 (human) enzyme activation. purified PKM2, Kinase-Glo ATP luminescence, activation; response scale: 0% is enzyme alone, no compound. hit rate 0.34% among 260,000. P14618. Potency, µM (top dose mostly 57.5 µM), for the others: at the highest dose activation, actives largely listed as activators. AID 1631; note: potency is the fitted concentration of half-maximal effect; % is set by controls: 0 for no effect and ±100 for the full control effect; nearly all actives have a fitted effect of over 55% in size
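ATP formation by purified human PK-M2, quantified via coupled luciferase luminescence after 1 h at room temperature with 0.1 mM ADP and 0.5 mM PEP final.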
TCR act = activates T cell receptor signaling. Potency, µM (doses to about 9.22 µM), for inactives: at the top dose activation of IL-2 secretion, hits mostly activators. AID 504894. primary human leukocytes, anti-CD3, IL-2 HTRF, 48 h. 330,000 tested, under 10 active; note: % of control where 0% means no effect
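Readout: HTRF IL-2, Eu-cryptate/d2 antibody pair, 320nm excitation, 665nm emission. Stimulus: a-CD3 beads, no co-stimulation. Cells: primary human leukocytes. Exposure: 48 hr with compound.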
An asterisk follows results filed as active; [ ] = remark or other dose. Unless noted, calls come from the whole dose curve; as a rule, active = well fitted curve in the direction sought with a large enough effect; inconclusive = small, poorly fitted or top-dose-only effect, or another doubt; inactive = no such curve, though single readings can be large; an effect the other way counts as inactive or inconclusive.

`CC(=O)c1cccc(NC(=O)CSc2ccc(-c3cccnc3)nn2)c1` gave uPA surface inh 2%.
O=C(c1ccc(S(=O)(=O)NCc2ccco2)cc1)N1CCN(Cc2ccccc2)CC1 was read as uPA surface inh -20%, TSHR antagonist -1, PKM2 act 7.9µM* and TCR act 7%.
`NC(=O)C1CCN(c2nc(-c3ccccc3[N+](=O)[O-])cs2)CC1` gave TSHR antagonist -1.
Screening CCOc1ccc(N(CC(=O)Nc2ccc(C)cc2)S(C)(=O)=O)cc1 returned uPA surface inh 6%, TSHR antagonist 9 and PKM2 act 0%[11.5 µM].
Screening O=[N+]([O-])c1cc(S(=O)(=O)N2CCCC2)ccc1NCCc1ccccc1 returned uPA surface inh -1%, TSHR antagonist -8, PKM2 act 3.2µM* and TCR act -8%[46.1 µM].
COc1ccc(-c2cccc(NC(=O)COc3ccc(Cl)cc3)c2)nn1 was read as uPA surface inh -6%, TSHR antagonist -11 and TCR act 0%.
For Cc1ccc(C2=NCCn3c2c2ccc([N+](=O)[O-])cc2[n+]3[O-])cc1 the results were uPA surface inh 0.71µM*, TSHR antagonist -1 and TCR act 0%.
For Cn1cnnc1SCC(=O)N1N=C2/C(=C/c3ccco3)CCCC2C1c1ccco1 (stereo not drawn) the results were uPA surface inh -7%, TSHR antagonist 43, PKM2 act 28µM* and TCR act -4%.
Screening CSCC[C@H](NC(=O)c1ccco1)c1nnc2ccccn12 returned uPA surface inh 3%, TSHR antagonist 13, PKM2 act 3% and TCR act 8%.
Screening COc1ccc(/C=C2\SC(=O)N(CCNC(=O)C3=COCCO3)C2=O)cc1 returned uPA surface inh 7.1µM*, TSHR antagonist -6 and TCR act 2%.
Screening Cc1ccc(Cn2ccsc2=NC(=O)CCl)cc1 returned uPA surface inh 2µM*, TSHR antagonist 6, PKM2 act 4% and TCR act -2%.
For O=C(Nc1nc2ccccc2s1)NC1CCCCC1 the results were uPA surface inh 7.9µM*, TSHR antagonist -6, PKM2 act 2% and TCR act -2%.
Screening CCOc1ccc(N(CC(=O)Nc2ccc(C)c(C)c2)S(=O)(=O)c2c(C)noc2C)cc1 returned uPA surface inh 13µM*, TSHR antagonist -21, PKM2 act 5% and TCR act -4%[46.1 µM].
COc1ccc(-c2csc(NC(=O)C3CCN(c4ncnc5sc(C)c(C)c45)CC3)n2)cc1OC was read as uPA surface inh -11%, TSHR antagonist -77* and TCR act 3%.
Screening CC1(c2ccccc2)NC(=O)N(Cc2ccc([N+](=O)[O-])cc2)C1=O (stereo not drawn) returned uPA surface inh 4%, TSHR antagonist 9, PKM2 act 6% and TCR act 3%[46.1 µM].
For CCOc1ccc(C(=O)N2CCN(c3cccc(C)c3C)CC2)cc1 the results were uPA surface inh 0%, PKM2 act 14µM* and TCR act -2%.
CC1(C)C2CCC1(CS(=O)(=O)NC(CC(=O)O)c1cccc(Br)c1)C(=O)C2 (stereo not drawn) was read as uPA surface inh -2%, TSHR antagonist -2, PKM2 act 0% and TCR act -5%.
O=S(=O)(Nc1cccc(-c2ccc(N3CCCCCC3)nn2)c1)c1ccc(F)cc1 was read as uPA surface inh -13%, TSHR antagonist -83*, PKM2 act -1%[0.46 µM] and TCR act 3%.
Screening Cc1c(C(=O)OCc2ccccc2)[nH]c2c1C(=O)CC(c1ccco1)C2 (stereo not drawn) returned uPA surface inh 1µM*, TSHR antagonist -8, PKM2 act inconclusive and TCR act 5%.
`NC(=O)C1CCN(c2nc(-c3cccc([N+](=O)[O-])c3)cs2)CC1` gave TSHR antagonist -7.
For Cc1ccc(C)c(N)c1 the results were uPA surface inh -16%, TSHR antagonist 10 and TCR act -8%.
For CCSc1nsc(NC(=O)Nc2ccccc2F)n1 the results were uPA surface inh 1%, TSHR antagonist -20 and PKM2 act -6%.
Screening CCN(CCCNC(=O)Cn1ncc2c([nH]c3ccc(C)cc32)c1=O)c1cccc(C)c1 returned uPA surface inh 3%, TSHR antagonist -133* and TCR act -2%.
`Cc1ccc(O)c(NC2=C(Cl)C(=O)N(Cc3ccccc3)C2=O)c1` gave uPA surface inh 1%, TSHR antagonist -3, PKM2 act 8.9µM* and TCR act 2%.
For O=C(c1cc(-c2ccccn2)nc2ccc(Br)cc12)N1CCN(S(=O)(=O)c2ccccc2)CC1 the results were uPA surface inh -2%, TSHR antagonist 8, PKM2 act 25µM* and TCR act -9%.
`NC(=O)C1(Nc2ccc(C(=O)O)cc2)CCCC1` gave uPA surface inh -1% and TCR act -2%.
O=c1[nH]c(=O)c2nc3c4ccccc4c4ccccc4c3nc2[nH]1 was read as uPA surface inh -5%, TSHR antagonist -10, PKM2 act 11µM* and TCR act -4%.
CC(C)NC(=O)COc1coc(CN2CCN(c3ccccc3F)CC2)cc1=O was read as uPA surface inh 5%, TSHR antagonist -124* and TCR act -4%.
Screening CC(NC(=O)C1CCN(C(=O)Nc2ccccc2)CC1)c1ccccc1Cl (stereo not drawn) returned uPA surface inh 7%, TSHR antagonist 24 and TCR act -3%.
For CC#CCN1c2ccccc2[C@]23C[C@@H](C(=O)OC)N(C(=O)c4cccs4)C2=NC(C(=O)OC)=C(C(=O)OC)[C@H]13 the results were PKM2 act 0%[11.5 µM].
For COC1=CC(=O)c2ccccc2C1=O the results were uPA surface inh 5µM*, TSHR antagonist 35 and TCR act 0%.
Cn1c(/C=C/c2ccccc2)nc2ccccc21 was read as uPA surface inh 4µM*, TSHR antagonist 0, PKM2 act -74% and TCR act 0%.
CCS(=O)(=O)c1ncc(Cl)c(C(=O)Nc2ccccc2OC)n1 was read as uPA surface inh -12%, TSHR antagonist -14, PKM2 act 1% and TCR act -3%.
For CN(C)c1ccc(N=Cc2ccco2)cc1 the results were TSHR antagonist -74*, PKM2 act -7% and TCR act 15%.
Screening CC(=O)N/N=C/c1ccccc1OCCOc1cccc(C)c1 returned uPA surface inh 13µM*, TSHR antagonist 4 and PKM2 act -4%.
Screening COc1ccc(C(=O)NCCONC(=O)c2ccc(OC)cc2)cc1 returned uPA surface inh -1%, TSHR antagonist -6, PKM2 act -3% and TCR act 4%.
Screening COc1ccc2cc(S(=O)(=O)c3ccccc3)c(=O)oc2c1 returned uPA surface inh inconclusive, TSHR antagonist 21, PKM2 act 5µM* and TCR act 1%.
